Measurements reported in ChEMBL document CHEMBL2218924, “A broad activity screen in support of a chemogenomic map for kinase signalling research and drug discovery” (Biochem J, 2013).

What was measured:
[1] = biological target: Calcium/calmodulin-dependent protein kinase type II subunit beta (Homo sapiens) (UniProt Q13554); conditions: at 1 µM
[2] = biological target: Calcium/calmodulin-dependent protein kinase type II subunit beta (Homo sapiens) (UniProt Q13554); conditions: at 10 µM
[3] = biological target: Calcium/calmodulin-dependent protein kinase type II subunit gamma (Homo sapiens) (UniProt Q13555); conditions: at 1 µM
Sequence of Calcium/calmodulin-dependent protein kinase type II subunit gamma (Homo sapiens) (Q13555 whole entry): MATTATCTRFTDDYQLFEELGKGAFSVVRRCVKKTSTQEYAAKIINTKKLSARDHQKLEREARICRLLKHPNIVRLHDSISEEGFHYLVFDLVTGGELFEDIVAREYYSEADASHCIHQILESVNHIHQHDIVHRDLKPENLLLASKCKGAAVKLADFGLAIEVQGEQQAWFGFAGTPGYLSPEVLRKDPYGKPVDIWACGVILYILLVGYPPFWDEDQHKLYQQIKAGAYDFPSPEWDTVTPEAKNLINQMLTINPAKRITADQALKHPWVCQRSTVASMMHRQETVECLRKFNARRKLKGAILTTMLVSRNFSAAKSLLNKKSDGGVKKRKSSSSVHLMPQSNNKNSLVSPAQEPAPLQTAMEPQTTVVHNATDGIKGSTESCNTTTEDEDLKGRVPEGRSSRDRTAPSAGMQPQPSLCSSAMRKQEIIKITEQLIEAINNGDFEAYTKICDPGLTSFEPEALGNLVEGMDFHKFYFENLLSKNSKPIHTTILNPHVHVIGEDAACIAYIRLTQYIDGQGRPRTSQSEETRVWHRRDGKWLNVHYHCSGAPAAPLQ

[4] = biological target: Calcium/calmodulin-dependent protein kinase type II subunit gamma (Homo sapiens) (UniProt Q13555); conditions: at 10 µM
[5] = biological target: Calcium/calmodulin-dependent protein kinase type II subunit delta (Homo sapiens) (UniProt Q13557); conditions: at 1 µM
Sequence of Calcium/calmodulin-dependent protein kinase type II subunit delta (Homo sapiens) (Q13557 whole entry): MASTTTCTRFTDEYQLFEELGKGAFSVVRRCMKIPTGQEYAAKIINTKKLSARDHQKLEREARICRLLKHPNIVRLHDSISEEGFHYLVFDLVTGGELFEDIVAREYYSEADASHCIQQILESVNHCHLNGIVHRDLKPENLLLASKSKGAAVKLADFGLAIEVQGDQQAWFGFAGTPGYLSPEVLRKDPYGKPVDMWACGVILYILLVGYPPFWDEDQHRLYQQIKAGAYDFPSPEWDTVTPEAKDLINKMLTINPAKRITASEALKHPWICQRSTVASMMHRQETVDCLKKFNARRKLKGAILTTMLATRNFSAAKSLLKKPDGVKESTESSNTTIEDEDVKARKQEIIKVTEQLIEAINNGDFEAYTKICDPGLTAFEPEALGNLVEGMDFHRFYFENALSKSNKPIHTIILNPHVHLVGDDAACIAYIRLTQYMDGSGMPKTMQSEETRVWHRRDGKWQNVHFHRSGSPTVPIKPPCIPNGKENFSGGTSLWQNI

[6] = biological target: Calcium/calmodulin-dependent protein kinase type II subunit delta (Homo sapiens) (UniProt Q13557); conditions: at 10 µM
[7] = biological target: T1, Serine/threonine-protein kinase 17A (Homo sapiens) (UniProt Q9UEE5); conditions: at 1 µM
T1 sequence (whole entry): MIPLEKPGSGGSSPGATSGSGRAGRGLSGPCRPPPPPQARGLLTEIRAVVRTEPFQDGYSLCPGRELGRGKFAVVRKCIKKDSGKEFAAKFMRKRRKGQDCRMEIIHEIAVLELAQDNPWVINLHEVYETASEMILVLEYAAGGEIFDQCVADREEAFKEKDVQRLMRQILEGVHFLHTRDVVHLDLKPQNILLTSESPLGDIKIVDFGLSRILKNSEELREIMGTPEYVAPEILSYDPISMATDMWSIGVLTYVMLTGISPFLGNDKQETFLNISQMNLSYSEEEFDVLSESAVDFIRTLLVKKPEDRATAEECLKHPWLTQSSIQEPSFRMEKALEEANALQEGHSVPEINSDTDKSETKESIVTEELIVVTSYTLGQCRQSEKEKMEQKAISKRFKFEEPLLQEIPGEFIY

[8] = biological target: Calcium/calmodulin-dependent protein kinase type 1 (Homo sapiens) (UniProt Q14012); conditions: at 1 µM
Sequence of Calcium/calmodulin-dependent protein kinase type 1 (Homo sapiens) (Q14012 whole entry, looked up): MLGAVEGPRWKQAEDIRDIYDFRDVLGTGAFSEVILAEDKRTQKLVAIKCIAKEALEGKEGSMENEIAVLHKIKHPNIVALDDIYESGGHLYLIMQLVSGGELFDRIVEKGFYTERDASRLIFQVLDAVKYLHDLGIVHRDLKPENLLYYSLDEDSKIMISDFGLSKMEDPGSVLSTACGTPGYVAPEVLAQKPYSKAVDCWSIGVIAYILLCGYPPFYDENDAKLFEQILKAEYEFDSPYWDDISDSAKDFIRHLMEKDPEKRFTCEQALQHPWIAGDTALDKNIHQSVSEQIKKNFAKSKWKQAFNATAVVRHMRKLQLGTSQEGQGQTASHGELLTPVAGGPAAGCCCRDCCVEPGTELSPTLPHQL

[9] = biological target: Calcium/calmodulin-dependent protein kinase type 1 (Homo sapiens) (UniProt Q14012); conditions: at 10 µM
[10] = biological target: T2, Calcium/calmodulin-dependent protein kinase type IV (Homo sapiens) (UniProt Q16566); conditions: at 1 µM
T2 sequence (whole entry): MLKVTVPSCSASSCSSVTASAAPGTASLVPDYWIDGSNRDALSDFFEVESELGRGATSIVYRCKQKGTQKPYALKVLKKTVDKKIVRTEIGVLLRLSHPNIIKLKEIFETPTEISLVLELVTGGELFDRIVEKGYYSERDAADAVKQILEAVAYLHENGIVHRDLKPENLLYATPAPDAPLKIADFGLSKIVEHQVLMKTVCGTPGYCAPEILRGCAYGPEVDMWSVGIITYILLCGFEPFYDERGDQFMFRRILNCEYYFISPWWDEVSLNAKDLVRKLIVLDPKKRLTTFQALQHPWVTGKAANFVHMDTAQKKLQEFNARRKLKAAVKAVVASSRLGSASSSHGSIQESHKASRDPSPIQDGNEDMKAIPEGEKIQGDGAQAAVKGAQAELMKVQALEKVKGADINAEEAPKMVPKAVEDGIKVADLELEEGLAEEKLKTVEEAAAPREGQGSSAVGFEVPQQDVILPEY

[11] = biological target: T2, Calcium/calmodulin-dependent protein kinase type IV (Homo sapiens); conditions: at 10 µM
[12] = biological target: Death-associated protein kinase 1 (Homo sapiens) (UniProt P53355); conditions: at 10 µM
Sequence of Death-associated protein kinase 1 (Homo sapiens) (P53355 whole entry, looked up): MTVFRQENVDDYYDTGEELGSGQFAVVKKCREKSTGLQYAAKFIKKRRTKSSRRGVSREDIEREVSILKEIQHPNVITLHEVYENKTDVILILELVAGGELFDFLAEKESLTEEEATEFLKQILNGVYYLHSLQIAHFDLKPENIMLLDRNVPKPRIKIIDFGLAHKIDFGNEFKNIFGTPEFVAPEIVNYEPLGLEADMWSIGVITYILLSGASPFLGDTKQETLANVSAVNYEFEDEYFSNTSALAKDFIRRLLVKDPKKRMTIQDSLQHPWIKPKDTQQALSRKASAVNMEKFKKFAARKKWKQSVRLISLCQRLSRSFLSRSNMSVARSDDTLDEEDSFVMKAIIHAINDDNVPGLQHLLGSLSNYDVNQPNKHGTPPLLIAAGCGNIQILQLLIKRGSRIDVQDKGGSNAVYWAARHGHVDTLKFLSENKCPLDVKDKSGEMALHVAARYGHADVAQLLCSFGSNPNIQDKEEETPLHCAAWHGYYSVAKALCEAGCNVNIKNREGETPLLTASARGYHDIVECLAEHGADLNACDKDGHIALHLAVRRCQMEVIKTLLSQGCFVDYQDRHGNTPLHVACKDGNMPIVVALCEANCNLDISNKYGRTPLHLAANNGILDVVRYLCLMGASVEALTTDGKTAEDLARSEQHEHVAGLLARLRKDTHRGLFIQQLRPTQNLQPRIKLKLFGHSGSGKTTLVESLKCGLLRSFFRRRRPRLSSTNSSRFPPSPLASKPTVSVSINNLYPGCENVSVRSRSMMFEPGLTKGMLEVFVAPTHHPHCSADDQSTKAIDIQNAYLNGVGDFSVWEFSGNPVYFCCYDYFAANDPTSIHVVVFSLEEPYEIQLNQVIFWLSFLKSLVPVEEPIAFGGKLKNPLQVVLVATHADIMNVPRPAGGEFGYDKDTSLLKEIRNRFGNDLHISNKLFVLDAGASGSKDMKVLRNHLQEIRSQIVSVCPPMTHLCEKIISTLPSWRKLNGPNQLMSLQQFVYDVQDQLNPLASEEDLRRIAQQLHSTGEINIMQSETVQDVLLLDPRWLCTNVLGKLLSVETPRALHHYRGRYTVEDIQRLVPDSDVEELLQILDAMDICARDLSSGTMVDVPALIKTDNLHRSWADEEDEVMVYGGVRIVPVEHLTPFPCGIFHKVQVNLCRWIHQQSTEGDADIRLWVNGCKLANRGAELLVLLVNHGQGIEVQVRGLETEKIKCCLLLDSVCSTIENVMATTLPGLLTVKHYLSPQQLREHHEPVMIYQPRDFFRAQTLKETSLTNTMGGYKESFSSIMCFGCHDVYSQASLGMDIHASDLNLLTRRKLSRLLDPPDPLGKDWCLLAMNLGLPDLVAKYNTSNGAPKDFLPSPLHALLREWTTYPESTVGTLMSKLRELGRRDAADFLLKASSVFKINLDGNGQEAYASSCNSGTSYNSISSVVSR

[13] = biological target: Death-associated protein kinase 2 (Homo sapiens) (UniProt Q9UIK4); conditions: at 1 µM
Sequence of Death-associated protein kinase 2 (Homo sapiens) (Q9UIK4 whole entry, looked up): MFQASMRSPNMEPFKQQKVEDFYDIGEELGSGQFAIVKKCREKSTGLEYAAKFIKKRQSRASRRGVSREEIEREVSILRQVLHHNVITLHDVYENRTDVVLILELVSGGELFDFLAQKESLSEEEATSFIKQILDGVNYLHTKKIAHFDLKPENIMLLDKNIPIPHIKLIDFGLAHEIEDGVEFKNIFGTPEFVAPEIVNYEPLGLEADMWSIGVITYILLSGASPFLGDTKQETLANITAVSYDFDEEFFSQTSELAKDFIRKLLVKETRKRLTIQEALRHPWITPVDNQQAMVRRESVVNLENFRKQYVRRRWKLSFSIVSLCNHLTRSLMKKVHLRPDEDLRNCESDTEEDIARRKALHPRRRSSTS

[14] = biological target: T3, Serine/threonine-protein kinase DCLK2 (Homo sapiens) (UniProt Q8N568); conditions: at 1 µM
T3 sequence (whole entry): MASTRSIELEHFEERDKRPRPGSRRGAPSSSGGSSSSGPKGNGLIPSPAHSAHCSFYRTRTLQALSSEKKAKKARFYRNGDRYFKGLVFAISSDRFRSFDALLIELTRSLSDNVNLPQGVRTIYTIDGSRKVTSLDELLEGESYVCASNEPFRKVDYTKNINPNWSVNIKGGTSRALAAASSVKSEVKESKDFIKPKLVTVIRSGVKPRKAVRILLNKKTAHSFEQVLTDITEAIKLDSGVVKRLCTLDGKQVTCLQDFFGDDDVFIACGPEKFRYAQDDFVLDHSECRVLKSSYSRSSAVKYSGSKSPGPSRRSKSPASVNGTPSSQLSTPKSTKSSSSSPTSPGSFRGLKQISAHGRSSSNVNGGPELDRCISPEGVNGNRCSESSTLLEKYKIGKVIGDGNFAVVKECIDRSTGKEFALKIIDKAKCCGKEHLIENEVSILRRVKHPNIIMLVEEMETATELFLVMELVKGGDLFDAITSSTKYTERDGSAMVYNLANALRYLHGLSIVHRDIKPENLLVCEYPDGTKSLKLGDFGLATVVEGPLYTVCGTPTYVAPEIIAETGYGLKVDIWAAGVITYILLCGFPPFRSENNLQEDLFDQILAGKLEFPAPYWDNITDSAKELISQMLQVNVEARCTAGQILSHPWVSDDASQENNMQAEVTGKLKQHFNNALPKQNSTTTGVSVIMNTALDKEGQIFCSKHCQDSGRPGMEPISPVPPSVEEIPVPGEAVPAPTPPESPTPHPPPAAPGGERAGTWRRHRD

[15] = biological target: T3, Serine/threonine-protein kinase DCLK2 (Homo sapiens); conditions: at 10 µM
[16] = biological target: T4, Discoidin domain-containing receptor 2 (Homo sapiens) (UniProt Q16832); conditions: at 1 µM
T4 sequence (whole entry): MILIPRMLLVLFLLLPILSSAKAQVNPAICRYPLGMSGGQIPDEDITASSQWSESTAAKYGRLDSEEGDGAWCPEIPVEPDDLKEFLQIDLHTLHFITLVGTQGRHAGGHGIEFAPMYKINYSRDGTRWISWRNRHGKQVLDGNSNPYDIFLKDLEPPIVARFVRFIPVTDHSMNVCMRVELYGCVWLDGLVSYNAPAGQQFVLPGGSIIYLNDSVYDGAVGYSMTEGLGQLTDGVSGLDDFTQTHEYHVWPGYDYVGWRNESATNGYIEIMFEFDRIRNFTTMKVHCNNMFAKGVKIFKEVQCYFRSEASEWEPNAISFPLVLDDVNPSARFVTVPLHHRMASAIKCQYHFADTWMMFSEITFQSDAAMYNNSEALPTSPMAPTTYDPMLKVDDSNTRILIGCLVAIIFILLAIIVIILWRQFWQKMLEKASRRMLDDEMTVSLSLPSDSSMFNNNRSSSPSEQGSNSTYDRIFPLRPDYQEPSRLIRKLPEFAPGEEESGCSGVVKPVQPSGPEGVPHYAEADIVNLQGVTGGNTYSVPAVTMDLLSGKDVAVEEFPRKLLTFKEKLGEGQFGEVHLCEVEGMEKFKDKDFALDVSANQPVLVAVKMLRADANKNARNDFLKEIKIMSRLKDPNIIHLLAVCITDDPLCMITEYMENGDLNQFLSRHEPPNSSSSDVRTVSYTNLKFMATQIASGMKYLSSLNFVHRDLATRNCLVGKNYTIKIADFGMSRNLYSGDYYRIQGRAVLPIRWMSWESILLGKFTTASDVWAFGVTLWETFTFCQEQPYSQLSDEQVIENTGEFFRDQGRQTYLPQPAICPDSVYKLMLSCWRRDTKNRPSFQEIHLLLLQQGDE

[17] = biological target: T4, Discoidin domain-containing receptor 2 (Homo sapiens); conditions: at 10 µM
[18] = biological target: T5, Myotonin-protein kinase (Homo sapiens) (UniProt Q09013); conditions: at 1 µM
T5 sequence (whole entry): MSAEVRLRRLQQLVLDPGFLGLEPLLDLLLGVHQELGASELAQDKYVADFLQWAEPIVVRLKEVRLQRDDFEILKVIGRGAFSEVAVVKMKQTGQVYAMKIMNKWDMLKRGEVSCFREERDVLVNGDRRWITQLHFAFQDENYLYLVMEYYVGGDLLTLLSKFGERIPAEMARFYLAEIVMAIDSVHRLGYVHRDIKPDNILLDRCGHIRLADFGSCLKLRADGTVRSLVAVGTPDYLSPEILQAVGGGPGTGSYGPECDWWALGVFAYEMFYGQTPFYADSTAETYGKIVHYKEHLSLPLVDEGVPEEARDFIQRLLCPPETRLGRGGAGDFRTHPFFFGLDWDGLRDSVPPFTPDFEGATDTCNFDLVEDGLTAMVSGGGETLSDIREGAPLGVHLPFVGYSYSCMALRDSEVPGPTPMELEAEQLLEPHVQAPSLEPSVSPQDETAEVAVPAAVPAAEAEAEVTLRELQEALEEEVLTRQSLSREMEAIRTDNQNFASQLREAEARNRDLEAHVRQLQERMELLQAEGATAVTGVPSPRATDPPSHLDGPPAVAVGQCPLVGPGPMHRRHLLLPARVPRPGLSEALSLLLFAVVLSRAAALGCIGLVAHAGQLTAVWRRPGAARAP

[19] = biological target: T5, Myotonin-protein kinase (Homo sapiens); conditions: at 10 µM
[20] = biological target: Death-associated protein kinase 2 (Homo sapiens) (UniProt Q9UIK4); conditions: at 10 µM

Sequence of Calcium/calmodulin-dependent protein kinase type II subunit beta (Homo sapiens) (Q13554 whole entry): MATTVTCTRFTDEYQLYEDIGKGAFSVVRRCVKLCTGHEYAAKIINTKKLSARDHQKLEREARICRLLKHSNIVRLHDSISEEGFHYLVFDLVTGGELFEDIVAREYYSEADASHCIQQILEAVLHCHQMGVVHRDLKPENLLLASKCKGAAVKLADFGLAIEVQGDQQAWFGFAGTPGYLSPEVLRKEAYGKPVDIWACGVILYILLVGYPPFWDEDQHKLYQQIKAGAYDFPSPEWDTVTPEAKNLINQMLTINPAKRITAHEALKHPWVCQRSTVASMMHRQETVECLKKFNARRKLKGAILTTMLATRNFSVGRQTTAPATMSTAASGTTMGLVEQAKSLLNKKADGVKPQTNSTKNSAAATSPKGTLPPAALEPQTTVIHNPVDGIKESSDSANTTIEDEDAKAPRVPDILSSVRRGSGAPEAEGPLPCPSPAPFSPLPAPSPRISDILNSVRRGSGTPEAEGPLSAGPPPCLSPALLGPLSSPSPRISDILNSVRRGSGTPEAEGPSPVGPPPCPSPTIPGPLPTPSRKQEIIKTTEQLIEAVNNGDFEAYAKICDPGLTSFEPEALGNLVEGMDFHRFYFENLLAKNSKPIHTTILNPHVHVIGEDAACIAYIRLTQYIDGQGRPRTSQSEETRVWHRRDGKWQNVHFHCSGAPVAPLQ

Compound: N#CCCc1ccc2c(c1)-c1[nH]c3ccc([N+](=O)[O-])cc3c1CC(=O)N2
- residual activity [1]: 54%
- residual activity [2]: 32%
- residual activity [3]: 6%
- residual activity [4]: 1%
- residual activity [5]: 10%
- residual activity [6]: 3%
- residual activity [7]: 11%

Compound: CC(=O)c1ccc(N2CCOCC2)cc1O
- residual activity [8]: 108%
- residual activity [9]: 83%
- residual activity [1]: 89%
- residual activity [2]: 92%
- residual activity [3]: 103%
- residual activity [4]: 96%
- residual activity [5]: 102%
- residual activity [6]: 86%
- residual activity [10]: 97%
- residual activity [11]: 98%
- residual activity [12]: 89%
- residual activity [13]: 100%
- residual activity [14]: 75%
- residual activity [15]: 74%
- residual activity [16]: 112%
- residual activity [17]: 97%
- residual activity [18]: 112%
- residual activity [19]: 130%

Compound: COc1cc2ncc(-c3ccccc3)nc2cc1OC
- residual activity [1]: 100%
- residual activity [2]: 82%
- residual activity [4]: 78%
- residual activity [6]: 80%
- residual activity [11]: 60%
- residual activity [12]: 78%
- residual activity [13]: 83%
- residual activity [15]: 52%
- residual activity [17]: 92%
- residual activity [7]: 124%

Compound: c1ccc(-c2n[nH]c3c2oc2ccccc23)cc1
- residual activity [8]: 115%
- residual activity [9]: 136%
- residual activity [1]: 87%
- residual activity [2]: 36%
- residual activity [3]: 81%
- residual activity [4]: 25%
- residual activity [5]: 79%
- residual activity [6]: 22%
- residual activity [11]: 90%
- residual activity [12]: 98%
- residual activity [14]: 82%
- residual activity [15]: 74%
- residual activity [18]: 146%
- residual activity [19]: 121%
- residual activity [7]: 43%

Compound: C[C@@H](N)[C@H]1CC[C@H](C(=O)Nc2ccncc2)CC1
- residual activity [8]: 123%
- residual activity [9]: 125%
- residual activity [3]: 100%
- residual activity [4]: 89%
- residual activity [5]: 107%
- residual activity [6]: 92%
- residual activity [10]: 90%
- residual activity [11]: 90%
- residual activity [12]: 104%
- residual activity [13]: 88%
- residual activity [20]: 85%
- residual activity [14]: 110%
- residual activity [15]: 87%
- residual activity [16]: 108%
- residual activity [17]: 105%
- residual activity [18]: 95%
- residual activity [19]: 95%
- residual activity [7]: 70%

Compound: CCN(CC)C(=O)c1ccc(Nc2nc(OCC3CCCCC3)c3nc[nH]c3n2)cc1
- residual activity [8]: 70%
- residual activity [9]: 19%
- residual activity [1]: 98%
- residual activity [2]: 51%
- residual activity [3]: 102%
- residual activity [4]: 51%
- residual activity [6]: 49%
- residual activity [10]: 82%
- residual activity [11]: 28%
- residual activity [12]: 54%
- residual activity [13]: 96%
- residual activity [20]: 68%
- residual activity [15]: 99%
- residual activity [16]: 93%
- residual activity [17]: 66%
- residual activity [7]: 23%

Compound: COc1cc2ncnc(Nc3ccc(NC(=O)c4ccccc4)cc3)c2cc1OC
- residual activity [8]: 99%
- residual activity [9]: 41%
- residual activity [1]: 102%
- residual activity [2]: 94%
- residual activity [5]: 108%
- residual activity [6]: 91%
- residual activity [11]: 95%
- residual activity [12]: 83%
- residual activity [13]: 98%
- residual activity [20]: 106%
- residual activity [14]: 99%
- residual activity [15]: 104%
- residual activity [17]: 89%
- residual activity [18]: 110%
- residual activity [19]: 145%
- residual activity [7]: 75%
